The source of these data is PubChem BioAssay (Tox21).

SMILES strings stand for the structures. Unmarked numbers belong to inactive results. Results filed as inconclusive are left out. Activity calls are given as the source filed them. Unless noted, calls come from the whole dose curve; as a rule, active = well fitted curve in the direction sought with a large enough effect in the repeat runs; inconclusive = weak or mixed curves; inactive = no such curve, though single readings can be large; an effect the other way counts as inactive or inconclusive.

Experiment [1] can be described thus: qHTS assay to identify small molecule antagonists of the glucocorticoid receptor (GR) signaling pathway - cell viability counter screen (AID 720693; note: nearly all actives have a fitted effect of over 55% in size). (Quantitative high-throughput screening tests each substance at several concentrations.)
Experiment [2] can be described thus: qHTS assay for identifying genotoxic compounds that show differential cytotoxicity against isogenic chicken DT40 cell lines with known DNA damage response pathways - Rev3 mutant cell line (AID 743014). Note: nearly all actives have a fitted effect of over 55% in size. Note: potency is the fitted concentration of half-maximal effect.
Experiment [3] in a line: qHTS assay for identifying genotoxic compounds that show differential cytotoxicity against isogenic chicken DT40 cell lines with known DNA damage response pathways - Rad54/Ku70 mutant cell line (AID 743015). Note: nearly all actives have a fitted effect of over 60% in size.
Experiment [4] in a line: qHTS assay to identify small molecule antagonists of the androgen receptor (AR) signaling pathway - cell viability counter screen (AID 743033; note: nearly all actives have a fitted effect of over 45% in size).
Experiment [5] is described as follows: qHTS assay to identify small molecule antagonists of the thyroid receptor (TR) signaling pathway (AID 743065). Note: series mostly up to about 70 µM; nearly all actives have a fitted effect of over 55% in size. Put shortly: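 GH3.TRE-Luc rat pituitary cells carrying two TR response elements driving luciferase were plated for 4 h, given compound plus 1 nM T3 (final), and incubated 23.5 h at 37 C. ONE-Glo luminescence measured reporter inhibition; CellTiter-Fluor fluorescence tracked cytotoxicity.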

For experiment [6], the system named is thyroid hormone receptor (rat, GH3 cells). As to the kind of experiment: qHTS assay to identify small molecule agonists of the thyroid receptor (TR) signaling pathway (AID 743066; calls by dose curve).
Experiment [7] is described as follows: qHTS assay to identify small molecule antagonists of the estrogen receptor alpha (ER-alpha) signaling pathway - cell viability counter screen (AID 743074; calls by dose curve;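 note: HEK293 cells carrying ER-alpha-UAS-bla reporter stimulated with 17beta-estradiol; nearly all actives have a fitted effect of over 45% in size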).
Experiment [8] in a line: qHTS assay to identify small molecule antagonists of the estrogen receptor alpha (ER-alpha) signaling pathway using the BG1 cell line - cell viability counter screen (AID 743081).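 Note: compound given together with 17beta-estradiol as the ER stimulus; series mostly up to about 70 µM; nearly all actives have a fitted effect of over 45% in size.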
For experiment [9], the target named is Androgen receptor (Homo sapiens) (UniProt P10275). Description: qHTS assay to identify small molecule antagonists of the androgen receptor (AR) signaling pathway (AID 743035; active = well fitted inhibition curve with a large enough effect in the signal ratio in the repeat runs, not every such curve was filed as active; the % refers to the signal ratio). The essentials:
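Antagonist mode: AR-bla HEK293 cells co-treated with test compounds and agonist R1881 for 16 h at 37C, 5% CO2. Beta-lactamase activity read as FRET fluorescence after 2 h room-temperature substrate loading.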

Experiment [10] has the same target. As to the kind of experiment: qHTS assay to identify small molecule agonists of the androgen receptor (AR) signaling pathway (AID 743036; active = well fitted activation curve with a large enough effect in the signal ratio in the repeat runs, with a control signal flat, not every such curve was filed as active; the % refers to the signal ratio). The essentials: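 In this Tox21 qHTS, 2,000 HEK293 AR-bla cells per well were incubated with compounds for 16 h at 37C and 5% CO2. Fluorescence intensity was recorded 2 h after adding LiveBLAzer B/G FRET substrate at room temperature.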

The target is the same in experiment [11]. As to the kind of experiment: qHTS assay to identify small molecule agonists of the androgen receptor (AR) signaling pathway using the MDA cell line (AID 743040; note: nearly all actives have a fitted effect of over 20% in size). The essentials:
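Cell-based luciferase reporter: MDA-kb2, MMTV promoter (AR + GR response elements). 16 h compound exposure at 37C; ONE-Glo, 30 min RT, luminescence.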

Experiment [12] shares this target. Description: qHTS assay to identify small molecule antagonists of the androgen receptor (AR) signaling pathway using the MDA cell line (AID 743042; note: nearly all actives have a fitted effect of over 55% in size). Put shortly: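 MDA-kb2 cells (human breast carcinoma, stably carrying an MMTV-luciferase reporter responsive to AR and GR) were plated at 3,000 cells/well and preincubated 5 hr at 37C, then given compound plus R1881 agonist for 16 h. ONE-Glo luminescence was read.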

The target in a further experiment is Aromatase (Homo sapiens) (UniProt P11511). As to the kind of experiment: qHTS assay to identify aromatase inhibitors (AID 743083).
Aromatase (Homo sapiens), sequence (P11511 whole entry, looked up): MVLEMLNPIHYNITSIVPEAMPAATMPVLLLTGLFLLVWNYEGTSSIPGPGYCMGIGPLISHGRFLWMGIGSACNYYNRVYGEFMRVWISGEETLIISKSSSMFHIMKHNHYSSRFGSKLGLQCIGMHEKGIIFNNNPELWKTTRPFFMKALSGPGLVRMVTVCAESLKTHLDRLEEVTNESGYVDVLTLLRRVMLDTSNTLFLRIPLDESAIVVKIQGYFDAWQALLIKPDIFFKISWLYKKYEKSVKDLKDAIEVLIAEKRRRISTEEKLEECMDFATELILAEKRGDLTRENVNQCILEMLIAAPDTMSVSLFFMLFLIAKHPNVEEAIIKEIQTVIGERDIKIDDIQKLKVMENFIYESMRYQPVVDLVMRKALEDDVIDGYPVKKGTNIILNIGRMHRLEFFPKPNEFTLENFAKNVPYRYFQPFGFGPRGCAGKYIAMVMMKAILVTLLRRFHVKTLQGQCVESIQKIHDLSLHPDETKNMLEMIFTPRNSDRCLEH
Experiment [13] concerns the target Estrogen receptor (Homo sapiens) (UniProt P03372). Description: qHTS assay to identify small molecule antagonists of the estrogen receptor alpha (ER-alpha) signaling pathway (AID 743069; active = well fitted curve in the direction sought with a large enough effect in the signal ratio in the repeat runs, not every such curve was filed as active; the % refers to the signal ratio). Put shortly: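 A 17beta-estradiol challenge was applied right after compound transfer to ER-alpha-UAS-bla HEK293 cells previously kept in charcoal-stripped serum. Plates stood 18 hr at 37C and 5% CO2; fluorescence was read following 2 hr FRET substrate loading at room temperature.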

Experiment [14] has the same target. Description: qHTS assay to identify small molecule agonists of the estrogen receptor alpha (ER-alpha) signaling pathway (AID 743075; calls by dose curve;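 note: HEK293 GripTite cells with ER-alpha and UAS-driven beta-lactamase reporter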).
Experiment [15] has the same target. As to the kind of experiment: qHTS assay to identify small molecule agonists of the estrogen receptor alpha (ER-alpha) signaling pathway using the BG1 cell line (AID 743079). Note: nearly all actives have a fitted effect of over 20% in size. Note: potency is the fitted concentration of half-maximal effect.
The nature of experiment [16]: qHTS assay to identify small molecule antagonists of the estrogen receptor alpha (ER-alpha) signaling pathway using the BG1 cell line (AID 743080; calls by dose curve;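 note: BG1 cells stimulated with 17beta-estradiol alongside compound; series mostly up to about 70 µM; nearly all actives have a fitted effect of over 25% in size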). The essentials: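 Luminescence from a 4×ERE-luciferase reporter in BG1-Luc-4E2 cells served as read-out. Cells, pre-cultured 5 days in stripped-serum phenol-red-free medium, were exposed to compound with 17beta-estradiol co-stimulation for 21.5 h at 37 C.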

Experiment [17] is described as follows: qHTS assay to identify small molecule antagonists of the androgen receptor (AR) signaling pathway using the MDA cell line - cell viability counter screen (AID 743041; note: nearly all actives have a fitted effect of over 45% in size). Put shortly:
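In this qHTS counter assay, fluorescence intensity after CellTiter-Fluor addition indicated viability of MDA-kb2 AR-luc cells given compounds and R1881 for 16 h at 37C.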

The nature of experiment [18]: qHTS assay to identify small molecule antagonists of the thyroid receptor (TR) signaling pathway - cell viability counter screen (AID 743064). Note: nearly all actives have a fitted effect of over 50% in size. The essentials: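 Counter screen for cytotoxicity: compound plus T3 (1 nM final) on GH3.TRE-Luc cells, 23.5 h at 37 °C, then fluorescence viability readout with CellTiter-Fluor.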
Experiment [19] is described as follows: qHTS assay for identifying genotoxic compounds that show differential cytotoxicity against isogenic chicken DT40 cell lines with known DNA damage response pathways - wild type cell line (AID 743012). Note: nearly all actives have a fitted effect of over 60% in size. The essentials: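 Viability by ATP luminescence (CellTiter-Glo, 30 min RT) after 40 h compound treatment at 37 C/5% CO2, using 300 parental DNA repair-proficient DT40 cells per well.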
% is set by controls: 0 for no effect and ±100 for the full control effect.

Estrogen receptor (Homo sapiens), sequence (P03372 whole entry, looked up): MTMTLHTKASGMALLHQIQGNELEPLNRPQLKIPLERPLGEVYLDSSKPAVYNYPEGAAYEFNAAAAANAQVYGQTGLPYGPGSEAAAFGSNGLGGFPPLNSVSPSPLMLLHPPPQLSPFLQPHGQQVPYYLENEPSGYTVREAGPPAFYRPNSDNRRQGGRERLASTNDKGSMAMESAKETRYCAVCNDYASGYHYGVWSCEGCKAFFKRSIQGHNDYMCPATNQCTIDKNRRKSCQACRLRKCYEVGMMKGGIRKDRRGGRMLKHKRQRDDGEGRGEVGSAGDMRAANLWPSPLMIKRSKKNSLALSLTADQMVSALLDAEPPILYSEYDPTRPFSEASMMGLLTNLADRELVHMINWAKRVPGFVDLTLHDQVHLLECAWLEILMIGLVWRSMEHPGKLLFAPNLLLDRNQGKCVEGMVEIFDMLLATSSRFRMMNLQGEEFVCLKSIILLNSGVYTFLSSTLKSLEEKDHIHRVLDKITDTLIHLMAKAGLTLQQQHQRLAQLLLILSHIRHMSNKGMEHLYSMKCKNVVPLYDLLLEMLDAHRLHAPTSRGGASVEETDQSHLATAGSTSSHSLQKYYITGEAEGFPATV
Androgen receptor (Homo sapiens), sequence (P10275 whole entry, looked up): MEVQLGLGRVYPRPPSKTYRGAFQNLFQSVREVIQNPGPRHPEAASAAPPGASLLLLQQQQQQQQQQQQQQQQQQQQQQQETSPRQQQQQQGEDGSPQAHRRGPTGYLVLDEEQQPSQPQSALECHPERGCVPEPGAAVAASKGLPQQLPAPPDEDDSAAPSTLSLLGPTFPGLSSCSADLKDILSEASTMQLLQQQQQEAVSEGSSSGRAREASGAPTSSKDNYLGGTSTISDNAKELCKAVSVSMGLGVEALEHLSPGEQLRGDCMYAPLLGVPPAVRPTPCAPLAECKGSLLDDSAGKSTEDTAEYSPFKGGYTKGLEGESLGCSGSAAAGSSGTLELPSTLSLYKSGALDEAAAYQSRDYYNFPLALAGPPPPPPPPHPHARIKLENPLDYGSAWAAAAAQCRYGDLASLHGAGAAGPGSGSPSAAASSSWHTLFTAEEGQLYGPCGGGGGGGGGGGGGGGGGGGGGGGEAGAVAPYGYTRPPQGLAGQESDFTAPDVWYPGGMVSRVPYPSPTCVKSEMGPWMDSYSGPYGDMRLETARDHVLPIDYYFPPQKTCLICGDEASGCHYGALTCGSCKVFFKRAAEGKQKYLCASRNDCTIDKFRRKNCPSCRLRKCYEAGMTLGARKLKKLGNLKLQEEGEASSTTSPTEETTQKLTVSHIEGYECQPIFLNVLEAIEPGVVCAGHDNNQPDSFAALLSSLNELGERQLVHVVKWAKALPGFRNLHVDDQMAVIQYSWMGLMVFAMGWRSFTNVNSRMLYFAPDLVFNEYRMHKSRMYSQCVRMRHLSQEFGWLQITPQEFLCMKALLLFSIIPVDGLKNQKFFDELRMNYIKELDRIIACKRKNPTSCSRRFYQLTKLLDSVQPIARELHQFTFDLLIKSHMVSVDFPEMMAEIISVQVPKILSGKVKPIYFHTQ

Regarding `CCC(C)(CCC(C)C)C(=O)[O-].CCC(C)(CCC(C)C)C(=O)[O-].[Zn+2]` (stereo not given), the Potency entry in experiment [1], in experiment [2], in experiment [3], in experiment [5], in [6] and in experiment [7] was “inactive” throughout. The call in experiment [4] and in experiment [8] was inactive.
Regarding `CC(C)COC(=O)COc1ccc(Cl)cc1Cl`, the Potency result in [1], in experiment [9], in [5], in experiment [6] and in experiment [7] was “inactive” each time. The result (in experiment [4]; in experiment [10]; in experiment [11]; in [12]; in experiment [8]; in the experiment with Aromatase (Homo sapiens)) was inactive.
Consider `O=C(Oc1ccccc1C(=O)O)c1ccccc1O`, for which the Potency entry in experiment [1], in experiment [5], in [6], in [13], in experiment [7] and in experiment [14] was “inactive” in each case. Besides, the molecule was called inactive (in [4]; in experiment [16]; in [8]; with Aromatase (Homo sapiens)). In experiment [15], the Potency is 26.6 µM (active).
Consider `C=CCCCCCCCCCCC`, for which the figures for the viability change, negative = cytotoxic in experiment [1] and in [17] were 4.18% [at 7.04 µM] and -1.53% [at 8.47 µM], respectively. In experiment [2], the activity, negative = cytotoxicity is 4.5% [at 8.53 µM]. In addition, the values for the activity change, negative = cytotoxicity in experiment [4] and in [8] were -0.32% [at 7.04 µM] and 2.93% [at 8.47 µM], respectively. Moreover, the results for the activity change, negative = inhibition in experiment [9], in experiment [12] and in experiment [16] were -3.92% [at 7.04 µM], 17.6% [at 8.47 µM] and -1.81% [at 8.47 µM], respectively. The activation is -0.154% [at 6.9 µM] in experiment [10], -1.31% [at 8.08 µM] in [6], -3.33% [at 6.71 µM] in experiment [14] and -5.04% [at 8.47 µM] in experiment [15]. For the same molecule, the activity change in [11] is 4.86% [at 8.47 µM]. Further, the activity change, negative = cytotoxic in experiment [18] was -6.91% [at 8.44 µM]. For the same molecule, the activity, negative = inhibition in experiment [5] is 8.56% [at 8.44 µM]; in experiment [13], -5.51% [at 6.71 µM]; with Aromatase (Homo sapiens), 6.54% [at 8.47 µM].
For the molecule `OC[C@@H](O)[C@H](O)[C@@H](O)[C@@H](O)CO`, the Potency entry in [1], in [2], in experiment [18], in [5], in experiment [6] and in experiment [13] was “inactive” each time. The Potency entry in [7], in experiment [14] and in [15] was “inactive” each time. In addition, the outcome (in experiment [4]; in experiment [17]; in experiment [16]; in [8]; with Aromatase (Homo sapiens)) was inactive.
With `C[C@@H]1C[C@H]2[C@@H]3C[C@H](F)C4=CC(=O)C=C[C@]4(C)[C@@]3(F)[C@@H](O)C[C@]2(C)[C@@]1(O)C(=O)CO`, the Potency result in [1], in experiment [18], in experiment [5], in experiment [6] and in [7] was “inactive” each time. Also, the molecule was called inactive (in experiment [8]; with Aromatase (Homo sapiens)).
For `CCOC(=O)CC(CC(=O)OCC)(OC(C)=O)C(=O)OCC`, the Potency result in [1], in [2], in experiment [18], in experiment [5], in [6] and in experiment [7] was “inactive” throughout. The result (in experiment [4]; in experiment [17]; in experiment [8]; in the experiment with Aromatase (Homo sapiens)) was inactive.
Consider `CCOc1ccc(NC(=O)OC(C)C)cc1OCC`, for which the Potency entry in experiment [1], in experiment [18], in [5], in experiment [6] and in experiment [7] was “inactive” each time. Besides, the Potency in [2] is 61.1 µM (active). Moreover, the call (in experiment [4]; in experiment [8]; in the experiment with Aromatase (Homo sapiens)) was inactive.
As for `CCCCCC1CCCC(=O)O1` (stereo not given), the Potency result in experiment [1], in experiment [2], in experiment [3], in experiment [5], in [6] and in [7] was “inactive” in each case. In addition, the molecule was called inactive (in [4]; in experiment [8]; in the experiment with Aromatase (Homo sapiens)).
With `CCC(=O)c1ccc(O)cc1`, the Potency entry in experiment [19], in experiment [2], in experiment [3], in experiment [18], in experiment [5] and in [6] was “inactive” in each case. Besides, the Potency entry in experiment [13], in experiment [7], in [14] and in [15] was “inactive” each time. For the same molecule, the molecule was called inactive (in experiment [4]; in [17]; in experiment [16]; in experiment [8]; with Aromatase (Homo sapiens)).
For the molecule `C[CH2][Ge]([Cl])([CH2]C)[CH2]C`, the Potency entry in experiment [1], in experiment [2], in experiment [3], in [5] and in experiment [6] was “inactive” each time. Also, the molecule was called inactive (in [4]; in experiment [17]; in experiment [8]; in the experiment with Aromatase (Homo sapiens)).
